The results in this text go back to PubChem BioAssay.

Unmarked numbers belong to inactive results. How the calls were made is not given here.

In this assay the target is Lethal factor (Bacillus anthracis) (UniProt P15917). The assay is described as follows: Bacillus anthracis lethal factor inhibition, microsphere flow cytometry protease assay, validation at 10 µM (AID 588461). The conditions noted are these: multiplex microsphere protease cleavage assay, active compounds read high. (In flow cytometry, cells or beads pass a laser one at a time.)
Lethal factor (Bacillus anthracis), sequence (P15917 whole entry, looked up): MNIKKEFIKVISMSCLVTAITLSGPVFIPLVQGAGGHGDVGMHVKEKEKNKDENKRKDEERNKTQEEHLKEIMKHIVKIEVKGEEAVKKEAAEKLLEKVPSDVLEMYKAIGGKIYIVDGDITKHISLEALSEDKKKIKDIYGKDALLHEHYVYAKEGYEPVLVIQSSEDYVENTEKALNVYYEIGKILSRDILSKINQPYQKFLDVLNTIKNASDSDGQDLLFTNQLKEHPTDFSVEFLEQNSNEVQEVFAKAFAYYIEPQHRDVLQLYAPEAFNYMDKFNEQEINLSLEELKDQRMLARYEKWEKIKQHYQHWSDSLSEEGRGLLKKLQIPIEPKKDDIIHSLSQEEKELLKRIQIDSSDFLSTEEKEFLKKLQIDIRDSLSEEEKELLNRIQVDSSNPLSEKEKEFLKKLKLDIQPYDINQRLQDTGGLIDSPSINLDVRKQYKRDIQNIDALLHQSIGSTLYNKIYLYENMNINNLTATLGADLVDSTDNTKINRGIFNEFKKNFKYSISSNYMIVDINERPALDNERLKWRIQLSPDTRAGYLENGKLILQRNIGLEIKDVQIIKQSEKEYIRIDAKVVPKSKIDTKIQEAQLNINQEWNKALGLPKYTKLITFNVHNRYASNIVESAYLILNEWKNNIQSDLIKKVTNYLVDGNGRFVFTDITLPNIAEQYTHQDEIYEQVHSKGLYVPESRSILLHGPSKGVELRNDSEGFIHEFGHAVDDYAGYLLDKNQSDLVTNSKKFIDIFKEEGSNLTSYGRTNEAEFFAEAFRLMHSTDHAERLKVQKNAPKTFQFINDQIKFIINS
By inhibition is commonly meant the relative decrease from the control value, in per cent. Consider `CC(C)(C)N(Cc1ccccc1)C(=O)c1ccc(Br)o1`, for which the inhibition was 11.8%. For `O=C(O)CCCCCN=C1CCc2ccccc2N1` the value was 0.8%; for `CC(C)CC(=O)Nc1ccc2oc(-c3ccncc3)nc2c1`, -2.1%. To `COc1ccc2[nH]cc(CCNC(=O)C3CCCNC3=O)c2c1` (stereo not drawn) belongs -5.3%; to `O=C(O)C1CSC(c2ccc3c(c2)OCO3)N1` (stereo not drawn), -0.7%. For `COCCOC(=O)C1=C(N)OC2=C(C(=O)CCC2)C1c1cccnc1` (stereo not drawn), the inhibition is -0.9%. For `COc1ccc2[nH]c(=O)c(CNC3CCCCC3)cc2c1` the value was -0.1%.

Take `Cc1oc2ccc(OC(=O)c3cccs3)cc2c1C(=O)OC(C)C`: the inhibition was 3.1%. As to `COc1ccc(-c2cc(=O)oc3cc(OC(C)C(=O)O)ccc23)cc1` (stereo not drawn), the inhibition is 9.7%. To `COc1ccc2[nH]c(CN3CCN(CC(C)C)C(CCO)C3)c(C)c2c1` (stereo not drawn) belongs 3.1%; to `CC(C)(C)C(=O)NC(=S)NNC(=O)c1ccncc1`, -3.3%; to `CC(C)c1ccc(NC(=O)CNS(=O)(=O)c2ccc(F)cc2)cc1`, 2.8%. To `Cn1c2ccc(CC(=O)O)cc2c2cc(CC(=O)O)ccc21` belongs 7.2%; to `O=C1OC(Nc2ccc3c(c2)OCO3)c2ccccc21` (stereo not drawn), -5.7%.

Consider `O=CNC1CCCc2c1[nH]c1ccc(Cl)cc21` (stereo not drawn), for which the inhibition was 1.6%.

Turning to `CN(C)CCCN1c2ccccc2Sc2ccccc21`, the inhibition is -3.7%.

Turning to `COc1ccccc1N1C(=O)C2CC(C)=C(C)CC2C1=O` (stereo not drawn), the inhibition is 3.9%. For `Cc1ccc(NC(=O)CSc2nc(O)c(Cc3ccccc3)c(=O)n2-c2ccccc2)cc1`, the inhibition is 2%.
